Reference: PubChem BioAssay
For some of these results: Measured potencies and affinities stand elsewhere. Calls of active or inactive are those of the source. Unless noted, how the calls were made is not given here.

Experiments:
[1] = antimalarial activity against Dd2 strain (AID 2302;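 active means growth inhibition above 50% at the single 2 µM test dose, taken to imply half-maximal potency below 2 µM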;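 further: 0% = DMSO untreated growth and 100% = chloroquine plus artemisinin killed control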); conditions: P. falciparum Dd2 in RBCs, LDH growth readout, 72 h; at 2 µM; active compounds read high
[2] = HepG2 cytotoxicity, primary screen, cytotoxicity control for P. falciparum antimalarial project, cell-based, ATP luminescence (AID 2303;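 active means inhibition above 50%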;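 further: 0% = DMSO wells and 100% = digitonin-killed cells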); conditions: HepG2 viability, 24-48 h, at 10 µM, active compounds read high
[3] = biological target: L-lactate dehydrogenase (Plasmodium falciparum (isolate CDC / Honduras)) (UniProt Q27743); assay: PfLDH activity inhibition – cell lysate, 3D7 strain, counter-screen for P. falciparum growth inhibition project (AID 2304);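 further: 0% = vehicle and 100% = reference inhibitor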; conditions: P. falciparum 3D7 crude extract, LDH APAD/NBT absorbance; at 2 µM; active compounds read high
L-lactate dehydrogenase (Plasmodium falciparum (isolate CDC / Honduras)), sequence (Q27743 whole entry, looked up): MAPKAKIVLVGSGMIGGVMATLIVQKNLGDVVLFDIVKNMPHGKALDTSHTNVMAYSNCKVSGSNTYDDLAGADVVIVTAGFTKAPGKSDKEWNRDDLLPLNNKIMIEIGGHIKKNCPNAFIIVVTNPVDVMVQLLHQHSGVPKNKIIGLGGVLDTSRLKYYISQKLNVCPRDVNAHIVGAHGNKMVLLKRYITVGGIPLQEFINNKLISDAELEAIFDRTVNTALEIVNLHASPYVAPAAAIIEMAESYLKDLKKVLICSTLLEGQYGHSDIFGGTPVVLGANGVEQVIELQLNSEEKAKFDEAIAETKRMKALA

[4] = inhibition of 3D7 malaria parasite growth – strain 3D7 (AID 2306);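 further: 0% = DMSO wells and 100% = chloroquine plus artemisinin control wells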; conditions: P. falciparum 3D7 erythrocytic growth, LDH absorbance, 72 h; at 2 µM; active compounds read high
[5] = biological target: Calcium-dependent protein kinase 1 (Plasmodium falciparum (isolate 3D7)) (UniProt P62344); assay: PfCDPK1 kinase inhibitors, biochemical, TCAMS library (AID 1159585; cut-off not given, nearly all actives have IC50 up to about 0.98 µM;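 further: inhibitors leave more ATP so luminescence rises with inhibition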); conditions: recombinant PfCDPK1, Kinase-Glo ATP depletion luminescence
Calcium-dependent protein kinase 1 (Plasmodium falciparum (isolate 3D7)), sequence (P62344 whole entry, looked up): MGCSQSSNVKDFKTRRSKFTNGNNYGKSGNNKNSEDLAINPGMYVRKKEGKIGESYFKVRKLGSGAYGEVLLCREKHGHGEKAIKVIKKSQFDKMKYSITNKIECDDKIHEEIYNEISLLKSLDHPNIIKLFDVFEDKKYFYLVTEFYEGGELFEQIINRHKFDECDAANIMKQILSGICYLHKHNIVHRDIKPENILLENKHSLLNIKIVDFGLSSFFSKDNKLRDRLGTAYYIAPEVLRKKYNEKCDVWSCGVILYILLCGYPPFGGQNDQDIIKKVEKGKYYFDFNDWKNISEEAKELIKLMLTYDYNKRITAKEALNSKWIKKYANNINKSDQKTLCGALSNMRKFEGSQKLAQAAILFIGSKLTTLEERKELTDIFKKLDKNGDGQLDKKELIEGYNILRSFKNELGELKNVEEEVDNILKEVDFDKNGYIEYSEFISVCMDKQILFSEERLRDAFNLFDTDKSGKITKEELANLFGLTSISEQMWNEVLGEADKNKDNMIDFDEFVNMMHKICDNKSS

[6] = biological target: Plasmodium falciparum protein kinase 6 (PK6, PF3D7_1337100) (UniProt Q8IDW1); assay: PfPK6 kinase inhibitors, biochemical, TCAMS library (AID 1159586); conditions: recombinant PfPK6, Kinase-Glo ATP depletion luminescence
Plasmodium falciparum protein kinase 6 (PK6, PF3D7_1337100), sequence (Q8IDW1 1-305): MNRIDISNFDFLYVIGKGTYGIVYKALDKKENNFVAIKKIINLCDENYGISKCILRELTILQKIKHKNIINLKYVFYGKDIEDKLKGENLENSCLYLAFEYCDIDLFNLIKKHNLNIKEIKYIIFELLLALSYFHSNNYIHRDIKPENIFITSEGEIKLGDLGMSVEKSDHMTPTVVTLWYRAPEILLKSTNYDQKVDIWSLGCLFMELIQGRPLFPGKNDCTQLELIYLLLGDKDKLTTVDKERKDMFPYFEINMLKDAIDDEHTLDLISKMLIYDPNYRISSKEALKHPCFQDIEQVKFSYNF

[7] = biological target: Protein kinase 7 (PK7), Plasmodium falciparum 3D7 (PF3D7_0213400) (UniProt Q7YTF7); assay: inhibition of Plasmodium PK7 catalytic activity – biochemical, TCAMS antimalarial set, Kinase-Glo luminescence (AID 1159587); conditions: recombinant PfPK7, Kinase-Glo ATP depletion luminescence
Protein kinase 7 (PK7), Plasmodium falciparum 3D7 (PF3D7_0213400), sequence (Q7YTF7 1-343): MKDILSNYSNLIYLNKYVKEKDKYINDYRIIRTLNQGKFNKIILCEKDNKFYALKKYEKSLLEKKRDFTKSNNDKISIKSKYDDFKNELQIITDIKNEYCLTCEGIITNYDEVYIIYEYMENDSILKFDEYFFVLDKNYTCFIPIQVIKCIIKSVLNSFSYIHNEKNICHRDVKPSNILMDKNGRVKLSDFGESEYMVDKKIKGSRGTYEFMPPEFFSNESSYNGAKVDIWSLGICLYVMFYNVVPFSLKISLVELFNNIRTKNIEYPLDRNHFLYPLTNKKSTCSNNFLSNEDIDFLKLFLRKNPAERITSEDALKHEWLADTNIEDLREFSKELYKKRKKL

[8] = biological target: Calcium-dependent protein kinase 4 (Plasmodium falciparum (isolate 3D7)) (UniProt Q8IBS5); assay: PfCDPK4 kinase inhibitors, biochemical, TCAMS library (AID 1159588; cut-off not given, nearly all actives have IC50 up to about 0.91 µM); conditions: recombinant PfCDPK4, Kinase-Glo ATP depletion luminescence
Calcium-dependent protein kinase 4 (Plasmodium falciparum (isolate 3D7)), sequence (Q8IBS5 whole entry, looked up): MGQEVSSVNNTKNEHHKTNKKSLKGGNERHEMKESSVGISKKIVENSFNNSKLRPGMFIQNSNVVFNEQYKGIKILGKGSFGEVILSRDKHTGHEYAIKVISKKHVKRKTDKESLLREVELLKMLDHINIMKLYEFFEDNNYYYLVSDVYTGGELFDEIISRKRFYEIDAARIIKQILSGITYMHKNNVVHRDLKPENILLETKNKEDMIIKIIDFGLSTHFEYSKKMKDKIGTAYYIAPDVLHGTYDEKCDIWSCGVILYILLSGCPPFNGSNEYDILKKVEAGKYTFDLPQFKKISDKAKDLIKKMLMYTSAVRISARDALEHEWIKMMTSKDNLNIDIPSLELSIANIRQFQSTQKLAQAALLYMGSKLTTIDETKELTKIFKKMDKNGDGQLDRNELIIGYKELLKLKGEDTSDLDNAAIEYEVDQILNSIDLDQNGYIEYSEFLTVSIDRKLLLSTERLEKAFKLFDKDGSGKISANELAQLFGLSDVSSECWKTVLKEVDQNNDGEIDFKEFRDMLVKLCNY

O=c1cc(NCCCNCc2cc(C(F)(F)F)ccc2F)[nH]c2ccccc12
active: growth inhibition [4] 94%
inactive: growth inhibition [1] 43% | inhibition [2] 0% | inhibition [3] -2% | outcome [5] | outcome [6] | outcome [7] | outcome [8]

O=C(NCc1cccs1)[C@H](Cc1ccccc1)Nc1ccnc(NCCc2ccc(F)cc2)n1
active: growth inhibition [1] 52% | growth inhibition [4] 85%
inactive: inhibition [2] 1% | inhibition [3] -2% | outcome [5] | outcome [6] | outcome [7] | outcome [8]

Cc1ccccc1C1CCN(C2CCC(NC(=O)C3=Cc4cc(Cl)ccc4OC3)CC2)CC1 (stereo not given)
inactive: inhibition [3] 0% | outcome [5] | outcome [6] | outcome [7] | outcome [8]
active: growth inhibition [1] 99% | inhibition [2] 51% | growth inhibition [4] 100%

Cc1cc(NC(=O)c2sc3ccccc3c2O)no1
inactive: growth inhibition [1] 25% | inhibition [2] 6% | inhibition [3] 1% | outcome [5] | outcome [6] | outcome [7] | outcome [8]
active: growth inhibition [4] 96%

O=C(Cc1ccc(NC(=O)c2ccc(O)c(-c3ccc(Cl)c(Cl)c3)c2)cc1)NCCN1CCCCC1
active: growth inhibition [1] 63% | growth inhibition [4] 95%
inactive: inhibition [2] 12% | inhibition [3] -4% | outcome [5] | outcome [6] | outcome [7] | outcome [8]

O=S(=O)(Nc1ccc(CCN2CCC(N3CCCCC3)CC2)cc1)c1ccccc1C(F)(F)F
inactive: growth inhibition [1] 8% | inhibition [2] 9% | inhibition [3] -3% | outcome [5] | outcome [6] | outcome [7] | outcome [8]
active: growth inhibition [4] 95%

CCCCCN1CCCC(NS(=O)(=O)c2ccc(C(=O)Nc3cccc(C(F)(F)F)c3)cc2)C1 (stereo not given)
inactive: growth inhibition [1] 3% | inhibition [2] 30% | inhibition [3] 5% | outcome [5] | outcome [6] | outcome [7] | outcome [8]
active: growth inhibition [4] 97%

O=C(NC1CCN(Cc2ccccc2)CC1)c1ccc(-c2nc3cc(Cl)c(F)cc3[nH]2)cc1
active: growth inhibition [1] 100% | growth inhibition [4] 100%
inactive: inhibition [2] 13% | inhibition [3] 3% | outcome [5] | outcome [6] | outcome [7] | outcome [8]

CCN(CCCN1CCCCC1)c1cc(C)nc(Nc2ccc(Cl)cc2)n1
active: growth inhibition [1] 82% | growth inhibition [4] 101%
inactive: inhibition [2] 23% | inhibition [3] -2% | outcome [5] | outcome [6] | outcome [7] | outcome [8]

O=C(Nc1ccccc1)N(Cc1ccccc1-c1cccc(CNC2CCCC2)c1)C1CCN(Cc2ccccc2)CC1
inactive: inhibition [2] 36% | inhibition [3] 3% | outcome [5] | outcome [6] | outcome [7] | outcome [8]
active: growth inhibition [1] 84% | growth inhibition [4] 100%

COc1ccc(-c2cnc(NCc3ccccc3)nc2)cc1CNC1CCN(C)CC1
active: growth inhibition [1] 64% | growth inhibition [4] 96%
inactive: inhibition [2] 19% | inhibition [3] 1% | outcome [5] | outcome [6] | outcome [7] | outcome [8]

Cc1ccccc1C1CCN(c2ccc(C(=O)Nc3ccc(F)cc3)cn2)CC1
active: growth inhibition [1] 96% | growth inhibition [4] 96%
inactive: inhibition [2] 45% | inhibition [3] -1% | outcome [5] | outcome [6] | outcome [7] | outcome [8]

CCC1(C)CC(CCNCc2ccccc2O)(c2ccccc2OC)CCO1 (stereo not given)
inactive: inhibition [2] 10% | inhibition [3] -2% | outcome [5] | outcome [6] | outcome [7] | outcome [8]
active: growth inhibition [1] 93% | growth inhibition [4] 94%

O=C(/C=C/c1ccc(Cl)c(Cl)c1)NCCCCCN1CCN(C(=O)Nc2ccc(C(F)(F)F)cc2)CC1
inactive: growth inhibition [1] -1% | inhibition [2] 26% | inhibition [3] -5% | outcome [5] | outcome [6] | outcome [7] | outcome [8]
active: growth inhibition [4] 99%

O=C(O)c1cc(C(F)(F)F)co1
active: growth inhibition [4] 96%
inactive: growth inhibition [1] 19% | inhibition [2] -4% | inhibition [3] 1% | outcome [5] | outcome [6] | outcome [7] | outcome [8]

O=C(CN1CCC2(CCC1=O)CC(=O)c1ccccc1O2)NCCN1CCOCC1 (stereo not given)
inactive: growth inhibition [1] -4% | inhibition [2] 6% | inhibition [3] -4% | outcome [5] | outcome [6] | outcome [7] | outcome [8]
active: growth inhibition [4] 101%

Clc1ccc(CNCCCCCCNCc2ccc(Cl)cc2)cc1
inactive: growth inhibition [1] 28% | inhibition [3] 1% | outcome [5] | outcome [6] | outcome [7] | outcome [8]
active: inhibition [2] 53% | growth inhibition [4] 96%

CCCCCCCN(CCCCCCC)CCCC(=O)Nc1ccnc2ccc(OC)cc12
active: growth inhibition [1] 98% | growth inhibition [4] 100%
inactive: inhibition [2] 43% | inhibition [3] -5% | outcome [5] | outcome [6] | outcome [7] | outcome [8]

CN(/N=C/C=C/c1ccc(Cl)cc1)c1nc(NCCc2ccc(O)cc2)nc(N2CCNCC2)n1
inactive: inhibition [2] 14% | inhibition [3] 1% | outcome [5] | outcome [6] | outcome [7] | outcome [8]
active: growth inhibition [1] 69% | growth inhibition [4] 92%

CCN(CCCN1CCCCC1)c1cc(C)nc(Nc2ccc(C(C)C)cc2)n1
active: growth inhibition [1] 51% | growth inhibition [4] 100%
inactive: inhibition [2] 34% | inhibition [3] 2% | outcome [5] | outcome [6] | outcome [7] | outcome [8]
